# High-throughput results: PubChem, several laboratories
# MITF TRPM1 HTS – activators of MITF-driven TRPM1 promoter reporter, primary screen, cell-based, SK-MEL-5, luciferase, single point. 300,000 compounds, 0.75% hits. SK-MEL-5 TRPM1-promoter luciferase, 24 h; % of positive control, neutral wells = 0. activation, % at 12.5 µM;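 active = mean activation of at least 80% with every replicate also reaching 80%; inconclusive = mean reaches 80% but some replicate falls short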;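 note: 0% = neutral control wells and 100% = parthenolide positive control wells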
# GAA850 FXN act – FXN promoter activators, primary screen, cell-based, luciferase luminescence, HEK293 lucGAA850; AID 540364, 2011; HEK293 lucGAA850 FXN promoter luciferase reporter, 24 h; percent of 10 µM SAHA response; 360,000 compounds, 0.56% hits; activation, % at 6 µM;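 active = activation above the average of all compounds screened plus 3 SD, cutoff fixed separately per campaign, cut at about 7.5% in these data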;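 note: 0% = DMSO wells and 100% = 10 µM SAHA wells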
# esBAF inh – Bmi1 luciferase reporter increase in mESCs, primary screen, esBAF inhibitor project, mouse ES cells, Bmi1 luciferase knock-in, single point; reporter increase, % at 12.5 µM; 350,000 compounds, 2% hits; 24 h; 100% = twice the neutral-well signal; AID 602393, 2012; in the data active = activation above about 40%; inconclusive = no clear call, values can overlap the other calls;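 note: 0% = median of the plate's neutral control wells and 100% = double that signal; a rise in the Bmi1 reporter signal indicates esBAF inhibition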
# AHR act – AHR activators, primary screen, cell-based, luminescence, luciferase reporter, human; activation, % at 5 µM; AHR-responsive luciferase reporter cells; 320,000 compounds, 2.5% hits; Aryl hydrocarbon receptor (Homo sapiens), P35869; in the data active = activation above about 47%;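 note: 0% = vehicle wells and 100% = reference agonist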
# Target sequence (P35869 whole entry, looked up): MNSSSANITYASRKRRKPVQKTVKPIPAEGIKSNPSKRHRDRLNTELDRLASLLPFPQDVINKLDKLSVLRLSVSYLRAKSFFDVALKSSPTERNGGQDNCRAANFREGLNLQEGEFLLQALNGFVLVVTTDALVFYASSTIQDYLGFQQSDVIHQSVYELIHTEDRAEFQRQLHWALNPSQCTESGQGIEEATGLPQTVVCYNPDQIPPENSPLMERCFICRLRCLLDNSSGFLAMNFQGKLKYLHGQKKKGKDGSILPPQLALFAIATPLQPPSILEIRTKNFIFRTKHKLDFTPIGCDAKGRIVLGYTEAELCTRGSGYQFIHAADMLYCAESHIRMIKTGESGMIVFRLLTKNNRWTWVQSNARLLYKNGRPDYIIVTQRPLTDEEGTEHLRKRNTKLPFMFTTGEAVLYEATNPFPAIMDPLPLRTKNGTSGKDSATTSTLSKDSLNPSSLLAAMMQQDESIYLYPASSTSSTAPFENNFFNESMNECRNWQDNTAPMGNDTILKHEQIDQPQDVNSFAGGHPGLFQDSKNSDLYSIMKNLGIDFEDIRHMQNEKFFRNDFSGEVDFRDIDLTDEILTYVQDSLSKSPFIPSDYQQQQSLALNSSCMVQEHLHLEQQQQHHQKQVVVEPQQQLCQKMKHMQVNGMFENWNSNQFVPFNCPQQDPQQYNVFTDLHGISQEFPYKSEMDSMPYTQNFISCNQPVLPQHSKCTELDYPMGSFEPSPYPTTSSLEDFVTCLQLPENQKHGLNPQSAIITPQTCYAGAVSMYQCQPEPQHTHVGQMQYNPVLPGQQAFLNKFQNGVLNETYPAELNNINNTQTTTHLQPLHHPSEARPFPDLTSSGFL
# Wnt bcat act – Wnt/beta-catenin pathway activators, primary screen, cell-based, plate reader, single point | activation, % at 9.35 µM | Wnt/beta-catenin reporter cell assay, activator | 300,000 compounds, 1.2% hits; in the data active = activation above about 30%, passing the limit was not always enough; inconclusive = no clear call, values can overlap the other calls;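 note: 0% = neutral control wells and 100% = positive control wells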
# The depositor's hits bear a star; ? = inconclusive; . = not tested or not shown. A selection: hits, their analogues and other compounds. The true share with any hit is near 4.2%.
SMILES,MITF TRPM1 HTS,GAA850 FXN act,esBAF inh,AHR act,Wnt bcat act
O=C([C@H]1N[C@H]2c3ccc(C4=CCCCC4)c(=O)n3C[C@H]2[C@@H]1CO)N1CCc2ccccc2C1,.,.,-2,.,.
CN(C)CC(=O)N1C[C@@H]2[C@H](c3ccccc31)[C@H](CO)N2Cc1cc(F)ccc1F,.,.,-5,.,.
C[C@@H]1CN([C@H](C)CO)C(=O)c2cc(C#Cc3cccnc3)cnc2O[C@@H]1CN(C)Cc1cccnc1,.,.,1,.,.
O=C(CSc1nnnn1CCCO)Nc1ccc2c(c1)OCO2,-1,0,.,55*,0
COc1cccc(/C=N/NC(=S)NC2CC3CC2C2C=CCC32)c1O (stereo not given),.,3,.,3,-2
COc1ccc(OC)c(Nc2nc(NCCC(C)C)nc(N)c2[N+](=O)[O-])c1,4,2,-10,20,2
Cc1ccc(-c2nc3n(n2)Cc2ccccc2-3)cc1,-46,-5,.,41,.
O=C(NC(=S)Nc1ccccn1)c1ccccc1,33,1,4,13,39*
Cc1noc(C)c1S(=O)(=O)Nc1cccc2c1O[C@H](CN(C)Cc1ccc(-c3ccccc3)cc1)[C@H](C)CN([C@@H](C)CO)C2=O,.,.,5,.,.
O=C(NCCc1c[nH]c2ccccc12)c1ccc(F)cc1F,48,2,57*,6,11
COc1ccccc1NC(=O)N[C@@H]1CC[C@H](CCNC(=O)Cc2ccccn2)O[C@H]1CO,.,.,-2,.,.
CC(=O)Nc1c(-c2ccc3ccccc3c2)nc2ccccn12,82*,5,57*,51*,23
Cc1ccc(/C=C(\C#N)C(=O)NCC2CCCO2)o1 (stereo not given),10,4,13,1,78*
Cc1ccc(C)c(N2CCN(C(=O)CCc3nc(-c4ccccc4Br)no3)CC2)c1,59,2,43*,.,8
Cc1ccc(NC(=O)/C=C/c2ccc([N+](=O)[O-])s2)cc1,-80,0,.,19,35*
C[C@@H]1CN([C@H](C)CO)C(=O)c2cc(NS(=O)(=O)c3ccccc3)ccc2O[C@@H]1CN(C)C,.,.,-6,.,.
COc1ccc(C(=O)OCC(=O)c2c[nH]c3ccccc23)c(OC)c1,69,3,75*,20,36*
CNC(=O)c1ccsc1NC(=O)c1ccccc1,4,3,15,49*,6
COc1nc(-c2ccccc2)ccc1-c1noc(-c2ccccc2)n1,58,4,44*,45,-5
O=C(C[C@H]1CC[C@@H]2[C@H](COC[C@H](O)CN2Cc2cc(F)ccc2F)O1)NCc1ccccc1,.,.,0,.,.
COc1ccc(-c2ccc(OC)cc2)cc1,?,2,54*,3,.
O=C(c1ccc2ccccc2c1O)N1CCCCC1,.,2,56*,.,-4
CC1=NN(c2ccccc2)C(=O)C1N=Nc1ccc(C)cc1 (stereo not given),.,.,.,9,.
Cc1c(=O)n(OCc2cccc(F)c2)c2ccccc2[n+]1[O-],.,-2,-5,84*,-1
COc1ccc(-c2cc3nc(C)cc(-c4ccc(OC)cc4)n3n2)cc1,.,2,-12,24,1
SMILES,MITF TRPM1 HTS,GAA850 FXN act,esBAF inh,AHR act,Wnt bcat act
C[C@H]1CN([C@@H](C)CO)C(=O)Cc2cc(NC(=O)CCN3CCOCC3)ccc2O[C@@H]1CN(C)C(=O)Nc1ccccc1,.,.,-5,.,.
CN(Cc1ccco1)C(=O)C1CCC(=O)N(CCc2cccc(F)c2)C1 (stereo not given),1,2,0,-3,-1
O=C(N[C@H]1C=C[C@@H](CC(=O)N2CCC(Cc3ccccc3)CC2)O[C@@H]1CO)c1cnccn1,.,.,11,.,.
CCC(=O)Nc1ccc(NC(=O)c2c(C)nc3ccccn23)cc1,11,-1,-3,2,.
COc1cc(Cl)ccc1OCc1cc(C(=O)NC(C)Cc2cccnc2)no1 (stereo not given),44,5,36,42,-4
N#Cc1c(NC(=O)c2cnn3cccnc23)sc2c1CCCC2,46,2,42*,6,24
O=C(Cc1ccc(Cl)cc1)N1CCc2ccccc2C1,.,2,46*,-5,?
C[C@H](CO)N1C[C@H](C)[C@@H](CN(C)S(C)(=O)=O)OCCCC[C@H](C)Oc2ccc(NS(=O)(=O)c3ccccc3)cc2C1=O,.,.,0,.,.
Cc1onc(-c2c(Cl)cccc2Cl)c1C(=O)Nc1nccs1,-9,-3,-13,5,-2
C[C@H](CO)N1C[C@H](C)[C@@H](CN(C)CC2CCCCC2)Oc2ccc(NC(=O)CCCN(C)C)cc2CC1=O,.,.,2,.,.
CC1CCCCC12NC(=O)N(CC(=O)NC(=O)Nc1ccc3c(c1)OCCO3)C2=O (stereo not given),53,6,57*,30,3
Cc1cccc(NC(=O)c2sc3nc(-c4ccccc4)cn3c2C)n1,9,7,51*,4,5
COc1ccc(/C=C/c2ccc3cccc(O)c3n2)cc1Br,58,1,44*,0,23
COc1cccc(S(=O)(=O)Nc2ccc3c(c2)OC[C@@H](C)N(Cc2ccccc2F)C[C@@H](C)[C@H](OC)CN(C)C3=O)c1,.,.,9,.,.
NC(=O)c1sc2nc(-c3ccccc3)ccc2c1N,27,7,77*,20,2
Cc1ccc(CCNC(=O)c2nnn(-c3cc(C)cc(C)c3)c2N)cc1,.,2,-3,3,.
O=C(OCc1nc2ccsc2c(=O)[nH]1)c1ccc(Cl)nc1,-8,0,-1,-3,41*
C=CCNC(=S)Nc1cccc2ccccc12,-6,2,.,4,.
O=C(CSc1ccc2nnc(-c3ccccn3)n2n1)Nc1nccs1,5,2,0,55*,6
C/C(=N\Nc1ccc2nncn2n1)c1ccc(Br)s1,.,-2,.,78*,1
COc1cc(/C=C(/C(=O)c2cccs2)c2nc3ccccc3[nH]2)ccc1O,-44,-7,?,57*,.
O=C(N/N=C/c1ccco1)c1cc(-c2ccc3ccccc3c2)n[nH]1,8,3,60*,3,.
O=C(CSc1nnc(-c2ccncc2)o1)Nc1cc(F)ccc1F,59,3,32,1,33*
O=c1[nH]c(Cc2cccs2)nc2ccccc12,-3,-2,-1,3,.
C[C@H](O)C#Cc1cnc2c(c1)C(=O)N([C@H](C)CO)C[C@@H](C)[C@H](CN(C)C(=O)Cc1ccncc1)O2,.,.,-1,.,.
CC1CCN(C(=O)Cn2nnc(-c3cccs3)n2)CC1,38,5,48*,13,5
COc1ccc2c(ccc[n+]2CC(=O)c2ccccc2)c1,-17,0,2,.,-2
CO[C@@H]1CN(C)C(=O)c2cc(NC(=O)C3CCCC3)ccc2OC[C@H](C)N(C(C)=O)C[C@@H]1C,.,.,-2,.,.
